Screens from PubChem BioAssay.
TROY signal inh – TROY signaling inhibition | Q293 LMP1-TROYcd NF-kB luciferase reporter, 4 h | inhibition, % at 10 µM | 360,000 tested, 0.98% active | AID 1347056;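 active = compounds whose plate-normalised and pattern-corrected inhibition of the luciferase reporter signal at the single screening dose is 50% or more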
Shn3 3UTR inh – inhibitors of Schnurri-3 3'UTR reporter in osteoblasts; 360,000 tested, 0.52% active; inhibition, % at 12.5 µM; Clone20 osteoblast Shn3 3'UTR firefly luciferase, 24 h; AID 588674;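 active = mean inhibition of at least 75% with every replicate also reaching 75%; inconclusive = mean inhibition at least 75% but some replicate below; inactive = mean inhibition below 75%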;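 note: 0% = median of neutral control wells and 100% = pilot-screen positive control compound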
TWEAK Fn14 block – TWEAK-Fn14 signaling inhibition | TWEAK-stimulated Fn14 reporter cells, luciferase luminescence, 8 h | inhibition, % at 10 µM | 360,000 tested, 2% active | AID 1159606; in the data active = inhibition above about 50%
Peg3 prom inh-1 – reduces Peg3 promoter-driven luciferase expression in HeLa; HeLa PEG-Prom luciferase reporter, luminescence, overnight; inhibition, % at 20 µM; 360,000 tested, 1.7% active; AID 588405;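 active = inhibition of at least 50% at 20 µM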
TRPM1 prom inh – MITF TRPM1 promoter inhibition in SK-MEL-5 cells; SK-MEL-5 TRPM1 promoter luciferase, 24 h; inhibition, % at 12.5 µM; 330,000 tested, 0.83% active;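 active = mean inhibition across replicates of 60% or more, whatever share of single replicates reaches that level; inconclusive = some that reach 60%, reason not given; inactive = mean inhibition across replicates below 60%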
LMP1 NFkB inh – reduces LMP1-driven NF-kappaB luciferase signal; LMP1-induced NF-kappaB luciferase reporter cells, luminescence; inhibition, % at 12.5 µM; 350,000 tested, 0.69% active; AID 504558; in the data active = inhibition above about 41%; inconclusive = no clear call, values can overlap the other calls;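 note: 0% = neutral control wells and 100% = reference inhibitor control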
Peg3 prom inh-2 – confirmation of Peg3 promoter inhibitors. shares compounds with Peg3 prom inh-1. HeLa PEG-Prom luciferase reporter, luminescence, overnight. inhibition, % at 20 µM. 1,300 tested, 84% active. AID 602417;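 active = at 20 µM dose, 40% or more inhibition averaged across four replicates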
Starred values were filed as active, the others as inactive; ? = inconclusive; nt = not tested or not shown; ! = not confirmed by another sample. This is a sample that favours compounds with a hit; in the whole collection about 4.1% have one here.

SMILES	TROY signal inh	Shn3 3UTR inh	TWEAK Fn14 block	Peg3 prom inh-1	TRPM1 prom inh	LMP1 NFkB inh	Peg3 prom inh-2
O=C(/C=C/c1cccnc1)c1ccc(NC(=O)c2cccc(Br)c2)cc1	-10.2	-0.5	-26.1	24.3	-4.1	-2.5	nt
O=C(Cn1ncc(Cl)c(Cl)c1=O)N1CCc2ccccc21	13.3	55.4	101.2*	107.8*	99.3*	13.3	99.2*
CCOC(=O)c1c(NC(=O)c2ccc(S(=O)(=O)N3CCOCC3)cc2)sc2c1CC(C)(C)NC2(C)C	-0.3	-10.2	-16.3	53.4*	0.9	-12.6	9.3
O=S(Cc1ccc(Br)cc1)Cc1nnc(SCc2c(F)cccc2Cl)n1-c1ccccc1 (configuration not stated)	22.4	16.2	48.5	8.1	12.5	15.3	nt
COc1ccccc1N1C(=O)CC(c2ccccc2)CC1=O	-25.3	-2.3	6.1	11.3	22.7	-3.5	nt
CSc1ccc(CN(C)C(=O)C(Cc2ccccc2)NC(=O)c2ccccc2)cc1 (configuration not stated)	16.3	17.5	28.1	65.7*	4.2	0.9	61.7*
C=CCn1c(C)cc(C(=O)CN2C(=O)NC3(CCCc4ccccc43)C2=O)c1C (configuration not stated)	-14.9	9.3	-6.2	-37.3	-16.8	-11.8	nt
O=S(=O)(c1cccs1)N1CCN(c2ccnc3cc(Cl)ccc23)CC1	37.0	9.1	17.6	51.1*	2.6	21.0	69.2*
O=C(CC1CCC1)NC(c1ccccc1)c1ccccc1	8.2	4.1	17.5	7.1	-7.8	-7.4	nt
Cc1cc(C(=O)CN2C(=O)c3ccccc3S2(=O)=O)c(C)n1C(C)C	83.7*	41.8	92.7*	68.1*	34.5	70.4*	74.1*
CC(=O)c1nc(-c2ccccc2)sc1C	-9.9	43.2	-4.7	-30.4	-13.8	-4.8	nt
COc1cccc(C(=O)c2sc(NC(C)C)nc2N)c1	-21.5	-49.0	21.2	105.1*	4.4	-71.6	76.3*
O=C(c1ccccc1)c1nn(-c2ccccc2)c(=O)cc1C(F)(F)F	11.2	-0.9	43.1	18.9	12.9	-13.7	nt
Cc1c(NC(=O)C(C)OC(=O)c2c3c(nc4ccccc24)CCC3)c(=O)n(-c2ccccc2)n1C (configuration not stated)	-3.3	7.9	19.9	11.8	-4.6	3.2	nt
Cn1c(=O)c(C(=O)CCl)c(N)n(Cc2ccccc2)c1=O	-6.2	-31.3	8.4	68.8*	29.7	-51.1	51.4*
CSc1ncc(Cl)c(C(=O)Nc2nnc(SC/C=C/c3ccccc3)s2)n1	30.2	-36.9	-12.3	13.3	10.2	0.2	nt
C=CCC[C@@H](Cc1ccc(F)cc1)C(=O)OC[C@@H](NC(=O)[C@@H](CC=C)CC(=O)N(CCO)Cc1ccccc1)c1ccccc1	29.7	9.6	43.5	37.5	8.4	4.8	nt
COC(=O)c1ccc2nc(Nc3nc4ccc(F)cc4s3)sc2c1	79.3*	39.2	92.1*	79.4*	83.6*	36.8	89.8*
O=C(Cn1ncc2c1-c1ccccc1OC2)N1CCN(Cc2ccccc2)CC1	23.9	11.5	16.6	10.7	3.1	-7.6	nt
O=C(Cc1csc(Nc2nc(=S)[nH]c3ccccc23)n1)NCc1ccccc1Cl	5.4	0.2	-31.8	50.9*	31.4	-28.6	44.4*
NS(=O)(=O)c1ccc(CCNC(=O)c2cc(-c3cccs3)nc3ccccc23)cc1	5.7	7.4	18.6	53.9*	8.3	-5.0	41.1*
CC(C)c1ccc(NC(=O)CSc2nc(-c3ccccc3F)nc3nc[nH]c23)cc1	18.8	11.7	3.1	59.6*	5.3	2.9	25.2
Cc1ccccc1NC(=O)C(=Cc1ccc(C(=O)O)cc1)C(=O)Nc1ccccc1C	16.5	43.4	77.9*	59.4*	48.0	8.8	50.2*
CC(=O)Nc1ccc(S(=O)(=O)NCCC(=O)NCCCc2ccccc2)cc1	1.5	8.9	4.5	5.4	-10.4	7.6	nt
OCC1(Cc2cccc(C(F)(F)F)c2)CCN(Cc2cc(F)cc(F)c2)CC1	18.8	7.0	3.1	21.1	6.1	-19.5	nt
SMILES	TROY signal inh	Shn3 3UTR inh	TWEAK Fn14 block	Peg3 prom inh-1	TRPM1 prom inh	LMP1 NFkB inh	Peg3 prom inh-2
CCc1ccc(/C=C2\SC(=S)N(CCCC(=O)Nc3ccccn3)C2=O)cc1	71.5*	36.3	40.9	81.5*	33.6	51.8*	79.7*
c1ccc(CNc2nc(-c3ccccn3)nc3ccccc23)cc1	21.1	64.5	13.4	46.7	26.9	27.0	nt
O=C(N/N=C/c1cc([N+](=O)[O-])ccc1O)c1ccc(COc2ccc3c(c2)CCC3)o1	-24.9	87.8*	-10.6	52.0*	47.4	-48.3	45.0*
Cc1ccc(-c2nc(-c3ccccn3)no2)cc1	86.5*	91.8*	106.1*	96.5*	89.8*	87.8*	88.9*
COC(=O)CNC(=O)C1Nc2ccc(OC(F)(F)F)cc2C2C=CCC12 (configuration not stated)	2.1	4.7	-21.6	14.1	6.1	1.7	nt
Cc1c(C(=O)N2CCN(c3ccc(F)cc3)CC2)sc2ncnc(N3CCN(c4ccccn4)CC3)c12	52.6*	30.3	60.4*	50.2*	36.3	24.8	87.1*
NC(=O)c1ccccc1NC(=O)CSc1cn[nH]n1	-1.0	11.5	16.2	-1.4	-9.9	-8.1	nt
O=C1C=C(Nc2ccccc2C(=O)O)c2ccccc2C1=O	-23.9	-30.2	-36.6	-1.5	37.6	-3.6	nt
Oc1ccc(/C=N\Nc2cc(N3CCOCC3)nc(N3CCOCC3)n2)c(O)c1	-36.9	9.3	-36.8	9.8	3.1	0.3	nt
COc1cc(NC(=O)c2nccn2C)cc(C(=O)Nc2cccc(C(F)(F)F)c2)c1	-29.6	12.2	-22.5	53.3*!	36.0	-24.6	33.2
O=c1c2ccccc2oc2cc(C#CC3(O)CCCCC3)ccc12	87.3*	41.6	100.5*	60.2*	49.2	10.6	58.6*
Oc1ccc(Nc2nc(-c3ccccc3)nc3ccccc23)cc1	5.8	4.6	27.2	20.9	11.1	2.4	nt
Cc1ccc(C)c2sc(N3CCN(C(=O)c4ccc([N+](=O)[O-])o4)CC3)nc12	13.3	46.2	0.4	18.6	48.0	-89.2	nt
CCOC(=O)c1c(NC(=O)COc2ccccc2F)sc2c1CC(C)(C)NC2(C)C	27.7	-22.9	21.4	85.5*	71.2*	-22.2	79.9*
CC(C)(C)c1ccc(/C=N/Nc2ccc(C(=O)O)cc2)cc1	59.2*	50.3	92.7*	80.1*	89.4*	32.1	72.8*
NS(=O)(=O)c1cc(C(=O)OCC(=O)Nc2ccccc2[N+](=O)[O-])ccc1Cl	-9.7	-17.1	-14.7	0.8	-6.1	4.6	nt
